# PubChem BioAssay (NCI)
# The panel holds about 83,000 compounds, 20% with a hit somewhere; the sample as a whole holds those more often.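 Treatment: one concentration, 48 hours, 96-well format. Scoring: percent growth, with anything below 10 considered active.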 A number with no mark means an inactive call. The source made the active and inactive calls.
# Test system: MDA-MB-468 breast
# Experiment: NCI-60 one-dose screen, 48 h (100 = growth as untreated, 0 = no growth, -100 = all killed)
# Settings: 10 µM unless noted
row,Structure (SMILES),growth
1,Clc1cc2c(c(CSc3nc4ccccc4n4cccc34)c1)OCOC2,-1.64% (active)
2,S=C(Nc1ccccc1)c1ccccn1,101%
3,CCc1ccc(Nc2cc(C)nc3nc(C)nn23)cc1,-87.8% (active)
4,NC(=O)c1cc(Cl)ccc1NC(=O)/C=C/c1ccccc1,30.7%
5,S=C(c1ccccc1)N1CCN(c2cccc(Cl)c2)CC1,105%
6,Nc1ncnc2c1ncn2C1OC(COP(=O)(O)O)C(O)C1O (stereo unspecified),102%
7,Nc1cc(C(=O)O)cc(C(=O)O)c1,112%
8,COc1ccccc1Nc1nnc(COc2ccc(CNC(=O)CCCC/C=C/C(C)C)cc2OC)o1,99.7%
9,CCN(CC)Cc1cc(Nc2cc(C(F)(F)F)c(C#N)c3nc4ccccc4n23)ccc1O,-0.969% (active)
10,COc1cc2c(O)n(CCCN3CCOCC3)c3c4cnc5cccc(c(=O)c3c2cc1OC)c54,47.1%
11,C#Cc1ccc(-n2c(/C=C/c3ccc(O)c(OC)c3)nc3ncccc3c2=O)cc1,89.8%
